Experimental data reported in PubChem BioAssay (EPA / NIEHS).
Where “and” joins values, the source holds several entries; their conditions need not be identical. Identical values can stand only once. Inconclusive results are not listed. Calls of active or inactive are those of the source. Rule for the calls, unless noted: active = hit-call score of the fitted dose curve at least 0.9, where 1 is the maximum; inactive = score below 0.9.

Legend:
[1] = target: Bile acid receptor (Homo sapiens) (UniProt Q96RI1); test: ATG_FXR_TRANS: Attagene TRANS-FACTORIAL HepG2 Assay for Farnesoid X Receptor (FXR) (AID 2282979; active = hit-call score of the fitted dose curve at least 0.9, where 1 is the maximum;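 note: hits raise reporter mRNA above DMSO so AC50 marks FXR activation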); conditions: HepG2 Attagene TRANS FXR-GAL4 reporter transcription
Chain of Bile acid receptor (Homo sapiens) (Q96RI1 whole entry, looked up, the tested form may be a part): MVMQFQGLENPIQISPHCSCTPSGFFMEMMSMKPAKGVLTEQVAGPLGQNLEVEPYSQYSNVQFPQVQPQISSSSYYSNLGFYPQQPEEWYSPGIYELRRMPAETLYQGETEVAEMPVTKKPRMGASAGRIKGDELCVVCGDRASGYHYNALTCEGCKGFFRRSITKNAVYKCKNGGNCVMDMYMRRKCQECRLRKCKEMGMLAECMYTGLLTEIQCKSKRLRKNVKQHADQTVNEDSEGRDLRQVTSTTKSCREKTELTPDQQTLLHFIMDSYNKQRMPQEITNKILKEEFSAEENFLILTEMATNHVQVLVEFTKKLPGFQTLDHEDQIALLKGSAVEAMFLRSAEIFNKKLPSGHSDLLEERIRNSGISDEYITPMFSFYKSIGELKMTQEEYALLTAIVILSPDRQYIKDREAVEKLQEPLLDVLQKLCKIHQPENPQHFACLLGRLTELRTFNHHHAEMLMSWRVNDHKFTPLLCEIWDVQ
Summary of the method: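 Chimeric FXR-GAL4 activity in transiently transfected human HepG2 liver cells is scored as induction of reporter mRNA after 24 h of dosing. Detection uses RT-PCR with fluorescent labelling and capillary electrophoresis, with DMSO serving as baseline.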

[2] = target: Oxysterols receptor LXR-alpha (Homo sapiens) (UniProt Q13133); test: ATG_LXRa_TRANS: Attagene TRANS-FACTORIAL HepG2 Assay for human Liver X Receptor alpha (LXRa) (AID 2282980; active = hit-call score of the fitted dose curve at least 0.9, where 1 is the maximum); conditions: HepG2 Attagene TRANS reporter, LXRa transactivation
Chain of Oxysterols receptor LXR-alpha (Homo sapiens) (Q13133 whole entry, looked up): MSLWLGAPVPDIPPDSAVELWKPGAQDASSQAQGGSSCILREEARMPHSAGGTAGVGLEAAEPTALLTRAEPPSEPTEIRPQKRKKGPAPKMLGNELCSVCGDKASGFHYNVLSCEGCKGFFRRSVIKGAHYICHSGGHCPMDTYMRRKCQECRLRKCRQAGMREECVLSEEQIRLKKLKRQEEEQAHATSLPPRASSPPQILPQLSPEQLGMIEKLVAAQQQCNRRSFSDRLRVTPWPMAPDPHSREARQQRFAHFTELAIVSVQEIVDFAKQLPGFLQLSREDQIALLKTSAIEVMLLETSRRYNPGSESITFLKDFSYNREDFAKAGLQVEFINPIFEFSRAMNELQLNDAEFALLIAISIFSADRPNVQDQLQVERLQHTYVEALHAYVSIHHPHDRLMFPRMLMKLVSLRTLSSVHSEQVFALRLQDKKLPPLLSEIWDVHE
Summary of the method: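 Transient HepG2 transfectants, 24 h dosing, RT-PCR/CE mRNA reporter quantitation; gain-of-signal vs DMSO.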

[3] = target: Oxysterols receptor LXR-beta (Homo sapiens) (UniProt P55055); test: ATG_LXRb_TRANS: Attagene TRANS-FACTORIAL HepG2 Assay for human Liver X Receptor beta (LXRb) (AID 2282981; active = hit-call score of the fitted dose curve at least 0.9, where 1 is the maximum); conditions: HepG2 Attagene TRANS GAL4-LXRb reporter, mRNA
Chain of Oxysterols receptor LXR-beta (Homo sapiens) (P55055 whole entry, looked up, the tested form may be a part): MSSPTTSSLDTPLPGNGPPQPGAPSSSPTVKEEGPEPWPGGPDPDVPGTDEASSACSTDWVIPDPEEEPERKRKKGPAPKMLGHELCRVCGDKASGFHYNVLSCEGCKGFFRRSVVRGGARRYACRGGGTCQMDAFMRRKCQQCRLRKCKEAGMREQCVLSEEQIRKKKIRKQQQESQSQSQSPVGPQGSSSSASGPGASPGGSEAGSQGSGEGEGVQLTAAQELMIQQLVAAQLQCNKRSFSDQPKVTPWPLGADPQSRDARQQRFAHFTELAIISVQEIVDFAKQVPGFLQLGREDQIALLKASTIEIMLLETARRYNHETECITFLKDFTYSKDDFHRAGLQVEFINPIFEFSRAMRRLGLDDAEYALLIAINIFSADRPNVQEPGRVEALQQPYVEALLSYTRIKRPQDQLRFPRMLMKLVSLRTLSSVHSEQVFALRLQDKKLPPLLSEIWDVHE
Summary of the method: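 Cells: HepG2, transiently transfected with GAL4-UAS reporter units plus LXRb-Gal4 fusion. Treatment: 24 h. Detection: reporter mRNA by RT-PCR, 6-FAM labelling, HpaI digestion, capillary electrophoresis.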

[4] = target: Hepatocyte nuclear factor 4-alpha (Homo sapiens) (UniProt P41235); test: ATG_HNF4a_TRANS: Attagene TRANS-FACTORIAL HepG2 Assay for human Hepatocyte Nuclear Factor 4 alpha (HNF4a) (AID 2282982; active = hit-call score of the fitted dose curve at least 0.9, where 1 is the maximum); conditions: HepG2 HNF4a transactivation reporter, mRNA readout
Chain of Hepatocyte nuclear factor 4-alpha (Homo sapiens) (P41235 whole entry, looked up): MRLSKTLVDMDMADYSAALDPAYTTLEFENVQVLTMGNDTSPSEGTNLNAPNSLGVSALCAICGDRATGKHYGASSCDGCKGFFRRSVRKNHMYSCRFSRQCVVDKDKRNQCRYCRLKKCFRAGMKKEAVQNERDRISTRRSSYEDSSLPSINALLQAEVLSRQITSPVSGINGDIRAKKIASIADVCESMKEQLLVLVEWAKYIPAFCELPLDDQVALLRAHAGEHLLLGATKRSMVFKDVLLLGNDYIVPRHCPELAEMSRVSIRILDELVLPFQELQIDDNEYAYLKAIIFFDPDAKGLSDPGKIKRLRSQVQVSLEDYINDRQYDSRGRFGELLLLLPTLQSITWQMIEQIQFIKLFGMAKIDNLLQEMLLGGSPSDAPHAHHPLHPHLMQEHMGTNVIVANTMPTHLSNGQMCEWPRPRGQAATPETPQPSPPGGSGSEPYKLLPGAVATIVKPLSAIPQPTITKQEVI
Summary of the method: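 Transfected HepG2 reporter cells are dosed for 24 h; reporter RNA is reverse-transcribed, amplified, fluorescently labelled and HpaI-digested before CE sizing. Positive-direction fit against DMSO.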

[5] = ATG_M_06_TRANS: Attagene TRANS-FACTORIAL HepG2 Assay for M06 Transcription Factor (Internal Marker) (AID 2282983; active = hit-call score of the fitted dose curve at least 0.9, where 1 is the maximum;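 note: reporter transcript level by RT-PCR then capillary electrophoresis fluorescence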); conditions: HepG2 Attagene TRANS M06 internal marker reporter
Summary of the method: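 Measured by capillary electrophoresis of fluorescently labelled RT-PCR products, this endpoint reflects reporter mRNA in HepG2 cells harbouring exogenous NR-GAL4 reporter constructs after 24 h exposure, with DMSO as baseline.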

[6] = target: Nuclear receptor subfamily 4 group A member 2 (Homo sapiens) (UniProt P43354); test: ATG_NURR1_TRANS: Attagene TRANS-FACTORIAL HepG2 Assay for human Nuclear Receptor Related Protein 1 (NURR1) (AID 2282985; active = hit-call score of the fitted dose curve at least 0.9, where 1 is the maximum); conditions: HepG2 Attagene TRANS reporter, mRNA readout
Chain of Nuclear receptor subfamily 4 group A member 2 (Homo sapiens) (P43354 whole entry, looked up): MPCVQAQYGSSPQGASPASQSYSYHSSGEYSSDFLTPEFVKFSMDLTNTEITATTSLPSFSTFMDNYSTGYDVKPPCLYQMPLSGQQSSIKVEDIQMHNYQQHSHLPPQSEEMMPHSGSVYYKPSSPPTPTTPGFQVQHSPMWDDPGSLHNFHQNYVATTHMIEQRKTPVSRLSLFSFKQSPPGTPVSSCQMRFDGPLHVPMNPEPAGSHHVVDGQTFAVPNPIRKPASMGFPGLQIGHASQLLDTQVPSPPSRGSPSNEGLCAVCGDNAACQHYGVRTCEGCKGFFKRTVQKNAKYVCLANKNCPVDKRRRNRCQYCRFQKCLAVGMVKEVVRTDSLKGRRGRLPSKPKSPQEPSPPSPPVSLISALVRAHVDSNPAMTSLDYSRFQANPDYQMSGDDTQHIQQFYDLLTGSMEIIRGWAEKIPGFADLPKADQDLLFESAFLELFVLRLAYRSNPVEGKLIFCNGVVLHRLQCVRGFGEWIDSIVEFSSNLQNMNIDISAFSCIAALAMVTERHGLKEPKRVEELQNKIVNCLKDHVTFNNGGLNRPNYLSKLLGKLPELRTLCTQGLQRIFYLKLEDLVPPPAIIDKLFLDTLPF
Summary of the method: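 Cells: HepG2, transiently transfected. Exposure: 24 h. Detection: fluorescence of labelled RT-PCR products separated by capillary electrophoresis; upward fit versus DMSO.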

[7] = target: Transcriptional activator Myb (Homo sapiens) (UniProt P10242); test: ATG_Myb_CIS: Attagene CIS-FACTORIAL HepG2 Assay for human Myeloblastosis (Myb) Proto-Oncogene Transcription Factor (AID 2282986); conditions: HepG2 Attagene CIS-FACTORIAL Myb reporter transcription; actives raise or lower the signal
Chain of Transcriptional activator Myb (Homo sapiens) (P10242 whole entry, looked up): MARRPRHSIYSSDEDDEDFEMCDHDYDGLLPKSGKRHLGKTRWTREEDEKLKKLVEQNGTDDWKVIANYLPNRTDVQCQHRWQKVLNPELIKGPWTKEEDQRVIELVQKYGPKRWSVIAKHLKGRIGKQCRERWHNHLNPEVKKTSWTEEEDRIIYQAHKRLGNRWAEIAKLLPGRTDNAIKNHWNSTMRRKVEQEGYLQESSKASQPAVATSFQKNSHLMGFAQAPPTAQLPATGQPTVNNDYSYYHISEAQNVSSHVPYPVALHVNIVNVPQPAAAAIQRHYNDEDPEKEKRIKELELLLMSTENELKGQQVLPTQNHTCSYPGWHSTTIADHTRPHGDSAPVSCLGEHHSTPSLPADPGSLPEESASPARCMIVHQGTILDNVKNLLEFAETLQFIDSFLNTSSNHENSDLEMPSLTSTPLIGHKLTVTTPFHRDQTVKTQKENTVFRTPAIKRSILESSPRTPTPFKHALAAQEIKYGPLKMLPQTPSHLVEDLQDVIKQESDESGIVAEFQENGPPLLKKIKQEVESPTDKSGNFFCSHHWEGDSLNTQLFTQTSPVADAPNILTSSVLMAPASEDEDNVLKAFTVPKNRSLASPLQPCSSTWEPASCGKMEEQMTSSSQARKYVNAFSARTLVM
Summary of the method: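 Transiently transfected HepG2 cells, treated 24 h. Reporter mRNA quantified by RT-PCR/capillary electrophoresis; bidirectional fit relative to DMSO.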

[8] = target: Nuclear respiratory factor 1 (Homo sapiens) (UniProt Q16656); test: ATG_NRF1_CIS: Attagene CIS-FACTORIAL HepG2 Assay for human Nuclear Respiratory Factor 1 (NRF1) Orphan Gene (AID 2282987); conditions: HepG2 NRF1 cis-element reporter, Attagene multiplex; actives raise or lower the signal
Chain of Nuclear respiratory factor 1 (Homo sapiens) (Q16656 whole entry, looked up, the tested form may be a part): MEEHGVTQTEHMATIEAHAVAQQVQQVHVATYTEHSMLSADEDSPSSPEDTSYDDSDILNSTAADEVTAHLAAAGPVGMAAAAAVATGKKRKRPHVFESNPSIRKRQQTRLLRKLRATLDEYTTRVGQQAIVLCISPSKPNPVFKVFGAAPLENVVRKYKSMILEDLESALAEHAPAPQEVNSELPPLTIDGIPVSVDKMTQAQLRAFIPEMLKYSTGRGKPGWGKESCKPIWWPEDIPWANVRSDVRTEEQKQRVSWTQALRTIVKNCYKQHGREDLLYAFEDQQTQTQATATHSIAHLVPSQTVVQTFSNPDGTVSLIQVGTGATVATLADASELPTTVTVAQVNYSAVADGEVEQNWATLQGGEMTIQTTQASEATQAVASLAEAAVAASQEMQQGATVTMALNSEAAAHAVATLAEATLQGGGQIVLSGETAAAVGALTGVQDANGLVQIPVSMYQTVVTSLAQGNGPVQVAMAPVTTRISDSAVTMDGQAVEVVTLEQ
Summary of the method: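 Cells (HepG2, transient MRTU transfection) are exposed to compound for 24 h, then RNA isolated and reporter mRNA amplified and fluorescently labelled. Fragments are separated by capillary electrophoresis; signal change is fitted bidirectionally relative to DMSO.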

[9] = ATG_NFI_CIS: Attagene CIS-FACTORIAL HepG2 Assay for human Nuclear Factor I (NFI) (AID 2282989); conditions: HepG2 cis-regulatory reporter, NFI response element transcription; actives raise or lower the signal
Summary of the method: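 Reporter transcription driven by endogenous transcription factors in HepG2 cells; 24 h treatment. Quantitation by labelled RT-PCR fragments on capillary electrophoresis, gain- or loss-of-signal relative to DMSO.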

[10] = target: Myc proto-oncogene protein (Homo sapiens) (UniProt P01106); test: ATG_Myc_CIS: Attagene CIS-FACTORIAL HepG2 Assay for human Myelocytomatosis (Myc) Proto-Oncogene Transcription Factor (AID 2282990); conditions: HepG2, Attagene cis-reporter transcription factor activity; actives raise or lower the signal
Chain of Myc proto-oncogene protein (Homo sapiens) (P01106 whole entry, looked up): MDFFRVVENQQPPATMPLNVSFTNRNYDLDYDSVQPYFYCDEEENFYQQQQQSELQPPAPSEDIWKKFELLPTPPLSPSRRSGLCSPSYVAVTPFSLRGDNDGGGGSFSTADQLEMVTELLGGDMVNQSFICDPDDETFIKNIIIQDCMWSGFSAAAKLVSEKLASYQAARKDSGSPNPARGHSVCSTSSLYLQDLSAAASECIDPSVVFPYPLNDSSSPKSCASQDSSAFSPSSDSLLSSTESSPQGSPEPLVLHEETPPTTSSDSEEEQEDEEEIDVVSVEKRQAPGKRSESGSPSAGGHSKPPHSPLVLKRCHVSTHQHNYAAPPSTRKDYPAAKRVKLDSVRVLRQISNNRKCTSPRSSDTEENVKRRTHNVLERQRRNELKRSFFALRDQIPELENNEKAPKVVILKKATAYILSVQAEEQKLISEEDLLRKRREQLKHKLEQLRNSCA
Summary of the method: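 Cells of the HepG2 human liver line bear multiple cis-driven reporter transcription units. Reporter mRNA after 24 h exposure is reverse-transcribed, amplified, labelled and resolved by capillary electrophoresis, with gain- or loss-of-signal fitting relative to DMSO.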

[11] = ATG_NF_kB_CIS: Attagene CIS-FACTORIAL HepG2 Assay for human Nuclear Factor Kappa B (NF-kB) (AID 2282991); conditions: HepG2 Attagene cis-factorial NF-kB reporter mRNA; actives raise or lower the signal
Summary of the method: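 Measures mRNA induction of an NF-kB-responsive cis-element reporter in HepG2 cells transfected with multiple reporter units, sampled 24 h post-dosing; quantified by fluorescence after RT-PCR and capillary electrophoresis, fitted for activation or inhibition against DMSO.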

[12] = ATG_NRF2_ARE_CIS: Attagene CIS-FACTORIAL HepG2 Assay for human Nuclear Factor Erythroid 2 Related Factor 2 (NFR2) response to Antioxidant Response Elements (ARE) (AID 2282992); conditions: HepG2 Attagene ARE/NRF2 reporter, transcription factor activity; actives raise or lower the signal;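 for AC50: reporter mRNA level measured by RT-PCR and capillary electrophoresis fluorescence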
Summary of the method: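 HepG2 cells transiently transfected with multiplexed cis-regulated reporter transcription units measure endogenous transcription factor activity. Reporter mRNA at 24 h is quantified by RT-PCR, fluorescent labelling and capillary electrophoresis, with bidirectional fitting relative to DMSO.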

[13] = ATG_Oct_MLP_CIS: Attagene CIS-FACTORIAL HepG2 Assay for human Octamer-Binding Transcription Factor (Oct) (AID 2282993); conditions: HepG2 Attagene cis-factorial Oct reporter, mRNA; actives raise or lower the signal
Summary of the method: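 Transfected HepG2 cells, 24 h treatment. Reporter mRNA quantified by RT-PCR–capillary electrophoresis; bidirectional fitting against DMSO.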

[14] = target: Cellular tumor antigen p53 (Homo sapiens) (UniProt P04637); test: ATG_p53_CIS: Attagene CIS-FACTORIAL HepG2 Assay for human p53 Transcription Factor (AID 2282994); conditions: HepG2 p53 cis-element reporter, Attagene mRNA; actives raise or lower the signal
Chain of Cellular tumor antigen p53 (Homo sapiens) (P04637 whole entry, looked up): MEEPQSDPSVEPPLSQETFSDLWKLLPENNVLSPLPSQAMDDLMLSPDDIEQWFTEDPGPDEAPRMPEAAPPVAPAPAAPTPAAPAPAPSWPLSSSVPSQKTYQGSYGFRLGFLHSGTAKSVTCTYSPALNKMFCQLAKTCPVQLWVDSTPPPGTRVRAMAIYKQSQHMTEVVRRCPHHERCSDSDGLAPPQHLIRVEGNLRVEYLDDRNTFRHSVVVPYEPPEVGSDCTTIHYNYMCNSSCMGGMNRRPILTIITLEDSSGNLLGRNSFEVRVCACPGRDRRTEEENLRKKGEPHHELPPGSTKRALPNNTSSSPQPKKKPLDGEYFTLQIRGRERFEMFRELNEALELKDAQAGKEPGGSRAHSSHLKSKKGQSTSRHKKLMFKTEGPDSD
Summary of the method: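 HepG2 cells transiently transfected with multiplexed cis-regulated reporter transcription units read endogenous TF activity. After 24 h compound exposure, reporter mRNA was quantified by RT-PCR, fluorescent labelling, HpaI digestion and capillary electrophoresis; bidirectional fits versus DMSO baseline.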

[15] = BSK_3C_TissueFactor: BioMAP Diversity Plus: 3C Assay for Tissue Factor Biomarker Activity (AID 2282997); conditions: BioMAP 3C HUVEC, tissue factor biomarker readout; actives raise or lower the signal
Summary of the method: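 Values derive from bidirectional curve fitting against DMSO of Tissue Factor ELISA signals, taken 24 h after dosing primary human umbilical vein endothelial cells.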

[16] = BSK_3C_VCAM1: BioMAP Diversity Plus: 3C Assay for Vascular cell adhesion molecule 1 (VCAM1) Biomarker Activity (AID 2282999); conditions: BioMAP 3C HUVEC, VCAM1 ELISA, cytokine-stimulated; actives raise or lower the signal
Summary of the method: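 Endothelial cells from human umbilical vein are treated with test chemical. At 24 h, VCAM-1 is measured by ELISA, and responses in either direction are fitted relative to DMSO.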

[17] = BSK_4H_Eotaxin3: BioMAP Diversity Plus: 4H Assay for Eotaxin 3 Biomarker Activity (AID 2283000); conditions: primary human endothelial cells (HUVEC); actives raise or lower the signal
Summary of the method: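 Endothelial primary cells (human umbilical vein) exposed to compound for 24 h. ELISA detection of Eotaxin-3.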

[18] = target: human Peroxisome Proliferator-activated Receptor alpha (PPARa), PPARA (gene 5465) (UniProt Q07869); test: ATG_PPARa_TRANS: Attagene TRANS-FACTORIAL HepG2 Assay for human Peroxisome Proliferator-activated Receptor alpha (PPARa) (AID 2283001; active = hit-call score of the fitted dose curve at least 0.9, where 1 is the maximum;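 for AC50: potency for gain of reporter signal over DMSO so agonist or activator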)
Chain of human Peroxisome Proliferator-activated Receptor alpha (PPARa), PPARA (gene 5465) (Q07869 whole entry, looked up, the tested form may be a part): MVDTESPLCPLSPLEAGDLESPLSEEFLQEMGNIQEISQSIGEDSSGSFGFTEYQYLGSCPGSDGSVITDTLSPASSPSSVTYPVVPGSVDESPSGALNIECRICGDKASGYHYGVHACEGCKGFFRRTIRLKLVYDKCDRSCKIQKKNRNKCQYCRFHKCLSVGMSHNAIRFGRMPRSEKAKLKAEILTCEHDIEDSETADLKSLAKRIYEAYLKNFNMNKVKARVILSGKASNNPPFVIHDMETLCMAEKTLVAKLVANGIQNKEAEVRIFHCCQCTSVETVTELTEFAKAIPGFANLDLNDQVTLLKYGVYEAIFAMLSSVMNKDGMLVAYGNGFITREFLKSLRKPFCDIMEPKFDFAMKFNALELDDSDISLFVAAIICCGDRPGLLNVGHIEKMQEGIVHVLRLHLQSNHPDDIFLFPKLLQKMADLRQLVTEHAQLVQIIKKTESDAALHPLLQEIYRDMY
Summary of the method: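 Reporter transcripts from GAL4-UAS units in transfected HepG2 were quantified 24 h after dosing. Detection used reverse transcription, PCR, fluorescent primer extension and capillary electrophoresis, with DMSO as baseline.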

[19] = ATG_M_32_TRANS: Attagene TRANS-FACTORIAL HepG2 Assay for M32 Transcription Factor (Internal Marker) (AID 2282984; active = hit-call score of the fitted dose curve at least 0.9, where 1 is the maximum;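 note: transcript level of a background control reporter unit measured by RT-PCR and capillary electrophoresis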); conditions: HepG2 Attagene TRANS M32 internal marker reporter
Summary of the method: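 Using transiently transfected HepG2 cells exposed to test chemicals for 24 h, reporter transcripts are converted to labelled cDNA fragments and quantified by capillary electrophoresis. DMSO defines the activity baseline.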

[20] = BSK_3C_uPAR: BioMAP Diversity Plus: 3C Assay for Urokinase-type plasminogen activator receptor (uPAR) Biomarker Activity (AID 2282998); conditions: BioMAP 3C HUVEC, uPAR biomarker ELISA; actives raise or lower the signal
Summary of the method: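 Readout: ELISA for surface uPAR. System: human umbilical vein endothelial primary cells, 24 h after chemical exposure. Analysis: bidirectional fit, DMSO baseline.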

Measured: AC50

O=C(O)C(F)(F)C(F)(F)C(=O)O
not listed: [19] | [20]
inactive: all other assays above

CC(O)C#N (stereo not drawn)
inactive: [1] | [2] | [4] | [5] | [7] | [9] | [10] | [11] | [12] | [13] | [14]

O=C(O)C(F)(F)OC(F)(F)C(F)(F)OC(F)(F)F
active: [18] 17.9 µM and 15.4 µM
not listed: [6]
inactive: all other assays above

CCNc1nc(Cl)nc(NC(C)(C)C)n1
not listed: [2] | [3] | [6] | [14] | [18]
inactive: all other assays above

FC(F)(F)C(F)(C(F)(F)F)C(F)(F)C(F)(F)CC1CO1 (stereo not drawn)
not listed: [2] | [3] | [6] | [8] | [18] | [20]
inactive: all other assays above

O=C(CBr)OCc1ccccc1
active: [12] 67.8 µM
inactive: [1] | [2] | [5] | [7] | [8] | [10] | [11] | [13] | [14]

CCCCC(CC)COP(=O)(Oc1ccccc1)Oc1ccccc1 (stereo not drawn)
active: [6] 21.8 µM | [7] 143 µM | [9] 158 µM | [10] 143 µM | [11] 159 µM | [12] 12.2 µM | [13] 87.1 µM | [15] 9.63 µM | [16] 20 µM | [17] 20 µM
inactive: [1] | [4] | [5] | [19]

Nc1ccc([N+](=O)[O-])cc1Cl
not listed: [3] | [5] | [6] | [9] | [18] | [20]
inactive: all other assays above

CC(C)CBr
not listed: [3] | [4] | [6] | [15] | [16] | [17] | [20]
inactive: all other assays above
